Test results from PubChem BioAssay (NCATS).
Records with an inconclusive call do not appear. Activity calls are given as the source filed them. Unless noted, the call rests on the fitted dose curve; in most records, active means well fitted curve in either direction with a large enough effect (not every such curve was filed as active); inconclusive means small, poorly fitted or top-dose-only effect, or another doubt; inactive means flat fitted curve, though single readings scatter.

Columns and labels:
[1] = AP1 Signaling Pathway (AID 357); conditions: ME-180 AP-1-bla reporter, EGF-induced, beta-lactamase ratio, 5 h; at 17.2 µM (top of the series) unless noted;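 further: ME-180 reporter cells stimulated with EGF at its EC50 level; on the % scale 0 is the no-effect control and ±100 the full control effect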
How it was run: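 Cells are seeded overnight, exposed to compound titrations and an EC50 level of EGF for 5 hours at 37 °C, then loaded with CCF4 dye for 2.5 hours. Beta-lactamase activity under the AP-1 element is read as a blue/green ratio.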

[2] = NFAT Signaling Pathway (AID 444); conditions: Jurkat NFAT-bla M1, carbachol, beta-lactamase ratio, 5 h; at 17.2 µM (top of the series) unless noted;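 further: carbachol stimulus at about its EC50 of 1 µM final; on the % scale 0 is the no-effect control and ±100 the full control effect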
How it was run: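 Jurkat cells carrying an NFAT-driven β-lactamase reporter and co-transfected muscarinic M1 receptor were treated with compound plus carbachol (1 uM final, an EC50 level) for 5 h at 37 °C. CCF4 loading followed for 1 h at RT; 460/530 nm ratio gave %activity.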

[3] = Stat Signaling Pathway (AID 446); conditions: ME-180 SIE beta-lactamase reporter, IL-6 stimulated, 5 h; at 17.2 µM (top of the series) unless noted;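 further: ME-180 cervical cancer cells given 40 pM IL-6 alongside compound; SIE-controlled beta-lactamase reporter measured as 460/530 nm FRET emission ratio; on the % scale 0 is the no-effect control and ±100 the full control effect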
How it was run: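 Normalization used AC90 stimulation (300 pM IL-6) and AC90 inhibition (125 nM pan-JAK inhibitor at 40 pM IL-6). The underlying signal is SIE-driven beta-lactamase in ME-180 cells after 5 h IL-6 exposure with compound.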

[4] = target: Glucocorticoid receptor (Homo sapiens) (UniProt P04150); experiment: GR-GFP Redistribution (AID 450;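 active means compounds whose dose series gives a full or clear partial fitted curve of increased nuclear translocation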; further: potency means the concentration at half of the fitted maximal effect)
[5] = target: Glucocorticoid receptor (Homo sapiens) (UniProt P04150); experiment: GR-EFC Redistribution (AID 451; calls by dose curve; further: potency means the concentration at half of the fitted maximal effect); conditions: CHO-K1 GR-EFC translocation, beta-gal luminescence, 2 h
How it was run: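 CHO-K1 cells stably expressing nuclear-localized β-gal enzyme acceptor and GR fused C-terminally to the enzyme donor fragment; ligand-driven nuclear translocation restores β-gal by complementation. Compounds titrated up to 46 uM final, 2 h at 37 °C; luminescence read.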

[6] = target: 3',5'-cyclic-AMP phosphodiesterase 4B (Homo sapiens) (UniProt Q07343); experiment: qHTS Assay for Inhibitors of PDE-IV (AID 607; active means well fitted activation curve with a large enough effect in the main read-out, with a control signal flat, not every such curve was filed as active; further: % of control where 0% means no effect)
How it was run: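 HEK293 ACTOne cells with CNG channel (1000/well), endogenous PDE4; membrane potential dye, compounds up to 22.9 uM final. Fluorescence Ex 535/Em 590; RO 20-1724 (100 uM final) as reference.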

[7] = target: Guanine nucleotide-binding protein G(i) subunit alpha-1 (Homo sapiens) (UniProt P63096); experiment: qHTS Assay for Inhibitors of RGS12 GoLoco Motif Activity (Green Fluorophore) (AID 879; active means well fitted curve in the direction sought with a large enough effect; an effect the other way counts as inactive or inconclusive;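 further: 0% = labeled peptide with Gαi1 and full inhibition = labeled peptide alone without protein; negative values mean loss of peptide binding seen as reduced polarization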)
How it was run: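 A drop in FITC polarization marked displacement of the FITC-tagged RGS12 GoLoco peptide (10 nM) from Gαi1 (50 nM). Compounds were incubated 10 min at room temperature in Tris pH 7.5 buffer containing 150 mM NaCl, 0.1 mM GDP and 0.05% NP40; unlabeled peptide titration served as control.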

[8] = qHTS Assay for Identification of Small Molecule Antagonists for NFkB Signaling Pathway (AID 895; active means well fitted inhibition curve with a large enough effect in the signal ratio, with a control signal flat, not every such curve was filed as active; the % refers to the signal ratio; further: on the % scale 0 is the no-effect control and ±100 the full control effect)
How it was run: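 NFkB-bla ME-180 cervical carcinoma cells with beta-lactamase reporter under NFkB response element; compounds added, then TNF alpha at 10 pM final (EC50), 5 h at 37 C. LiveBLAzer substrate 2 h, room temperature; emission 460/530 nm at 405 nm excitation.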

[9] = qHTS Assay for Identification of Small Molecule Agonists for Thrombopoietin (TPO) Signaling Pathway (AID 917; active means well fitted curve in the direction sought with a large enough effect; an effect the other way counts as inactive or inconclusive; further: on the % scale 0 is the no-effect control and ±100 the full control effect)
How it was run: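 Ba/F3 (mouse) + hTPO receptor + GpIIb-promoter luciferase; IL-3 withdrawn overnight; compound + 26 pM TPO (EC50), 24 hrs, 37 C, 5% CO2; Steadylite luminescence, 10 min RT.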

[10] = target: Muscarinic acetylcholine receptor M1 (Rattus norvegicus) (UniProt P08482); experiment: qHTS Assay for Antagonists of Acetylcholine Muscarinic M1 Receptor: Kinetic Measurement of Intracellular Calcium Response (AID 943; active means well fitted curve in the direction sought with a large enough effect; an effect the other way counts as inactive or inconclusive;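 further: Fluo-4 calcium signal as peak divided by basal fluorescence over 4 min; nearly all actives have a fitted effect of over 75% in size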)
How it was run: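 Antagonism is measured as inhibition of the carbachol-evoked calcium rise in CHO cells transfected with rat M1. Cells are dye-loaded, exposed to compound for 10 min, then stimulated with 100 nM carbachol (EC80).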

[11] = target: Pyruvate kinase (Leishmania mexicana) (UniProt Q27686); experiment: qHTS Validation Assay for Inhibitors of Leishmania Mexicana Pyruvate Kinase (AID 945; active means well fitted curve in the direction sought with a large enough effect; an effect the other way counts as inactive or inconclusive;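 further: 0% = DMSO only neutral control wells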)
How it was run: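 Mutant LmPYK (E451W), 0.2 nM, plus 0.5 mM PEP and 0.1 mM ADP in 50 mM imidazole pH 7.2 containing 0.01% Tween 20 and 0.05% BSA. Incubated 1 h at room temperature; luminescence via PKLight, normalized to DMSO.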

[12] = target: Pyruvate kinase PKM (Homo sapiens) (UniProt P14618); experiment: qHTS Assay for Activators of Human Muscle Pyruvate Kinase (AID 954; active means well fitted curve in the direction sought with a large enough effect, not every such curve was filed as active;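 further: 0% = uninhibited enzyme and -100% = no enzyme or full thiadiazolimine inhibition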)
How it was run: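 Compound pinned into substrate mix (0.5 mM PEP, 0.1 mM ADP), then 0.1 nM PKM2 added; 1 h, RT. Stop/detection luciferase reagent added, luminescence read. Normalized to no-inhibition and no-enzyme or reference-inhibitor controls.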

[13] = target: Alpha-galactosidase A (Homo sapiens) (UniProt P06280); experiment: Counterscreen for Glucocerebrosidase Inhibitors: qHTS Assay for Human alpha-Galactosidase at pH 4.5 (AID 992; active means well fitted curve in the direction sought with a large enough effect; an effect the other way counts as inactive or inconclusive; further: 0% is about no effect)
How it was run: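 Steps: enzyme (2 nM final), then compound across 0.7 nM to 77 uM, then 80 uM fluorogenic galactopyranoside substrate; incubate 20 min at room temperature; quench at pH 10; measure fluorescence at 365/440 nm.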

[14] = qHTS Assay for Identification of Small Molecule Agonists for Hypoxia Response Element Signaling Pathway (AID 914; active means well fitted activation curve with a large enough effect in the signal ratio, with a control signal flat, not every such curve was filed as active; the % refers to the signal ratio; further: % of control where 0% means no effect); conditions: ME-180 (cervical carcinoma) HRE-bla reporter, beta-lactamase ratio, CoCl2, 17 h; activation: hits give high values
How it was run: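 Reporter activity (beta-lactamase, CCF4 460nm/530nm ratio) in HRE-bla ME-180 cells is recorded after 17 h compound exposure with EC50 CoCl2 at 37 degrees Celsius. AC50 values come from titration data.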

Sequence of Glucocorticoid receptor (Homo sapiens) (P04150 whole entry, looked up, the tested form may be a part): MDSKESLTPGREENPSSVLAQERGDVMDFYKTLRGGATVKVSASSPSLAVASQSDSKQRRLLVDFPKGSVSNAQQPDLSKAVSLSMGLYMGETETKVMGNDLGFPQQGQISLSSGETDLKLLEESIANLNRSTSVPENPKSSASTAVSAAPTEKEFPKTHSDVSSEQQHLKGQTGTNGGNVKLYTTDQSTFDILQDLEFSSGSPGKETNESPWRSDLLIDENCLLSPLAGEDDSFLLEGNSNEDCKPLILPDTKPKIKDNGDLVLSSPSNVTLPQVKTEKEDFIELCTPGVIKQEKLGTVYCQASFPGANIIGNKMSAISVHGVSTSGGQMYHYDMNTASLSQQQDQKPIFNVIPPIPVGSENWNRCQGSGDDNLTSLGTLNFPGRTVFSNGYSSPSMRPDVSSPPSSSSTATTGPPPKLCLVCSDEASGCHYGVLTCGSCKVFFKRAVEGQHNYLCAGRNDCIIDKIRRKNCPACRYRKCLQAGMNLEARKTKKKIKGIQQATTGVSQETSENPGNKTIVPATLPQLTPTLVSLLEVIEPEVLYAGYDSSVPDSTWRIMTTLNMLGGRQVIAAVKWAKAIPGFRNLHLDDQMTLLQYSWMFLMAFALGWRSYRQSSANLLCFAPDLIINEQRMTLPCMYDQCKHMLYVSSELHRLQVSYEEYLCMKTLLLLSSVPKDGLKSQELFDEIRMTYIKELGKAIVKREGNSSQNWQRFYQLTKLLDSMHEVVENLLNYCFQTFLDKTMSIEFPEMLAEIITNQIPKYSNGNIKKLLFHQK
Sequence of Pyruvate kinase PKM (Homo sapiens) (P14618 whole entry, looked up): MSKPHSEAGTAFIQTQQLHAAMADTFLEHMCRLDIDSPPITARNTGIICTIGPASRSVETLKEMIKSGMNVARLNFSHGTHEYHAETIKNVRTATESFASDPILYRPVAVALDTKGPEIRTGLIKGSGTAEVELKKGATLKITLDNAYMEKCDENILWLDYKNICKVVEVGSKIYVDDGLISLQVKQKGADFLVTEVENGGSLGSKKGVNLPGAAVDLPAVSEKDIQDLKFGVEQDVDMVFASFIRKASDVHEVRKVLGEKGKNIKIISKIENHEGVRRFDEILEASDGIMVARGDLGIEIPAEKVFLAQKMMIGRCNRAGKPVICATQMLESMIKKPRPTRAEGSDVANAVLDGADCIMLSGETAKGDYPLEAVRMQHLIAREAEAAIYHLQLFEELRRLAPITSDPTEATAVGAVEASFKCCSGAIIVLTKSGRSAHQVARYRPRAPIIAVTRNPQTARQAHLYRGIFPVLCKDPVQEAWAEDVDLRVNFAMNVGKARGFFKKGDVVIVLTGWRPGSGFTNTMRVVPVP
Sequence of Muscarinic acetylcholine receptor M1 (Rattus norvegicus) (P08482 whole entry, looked up): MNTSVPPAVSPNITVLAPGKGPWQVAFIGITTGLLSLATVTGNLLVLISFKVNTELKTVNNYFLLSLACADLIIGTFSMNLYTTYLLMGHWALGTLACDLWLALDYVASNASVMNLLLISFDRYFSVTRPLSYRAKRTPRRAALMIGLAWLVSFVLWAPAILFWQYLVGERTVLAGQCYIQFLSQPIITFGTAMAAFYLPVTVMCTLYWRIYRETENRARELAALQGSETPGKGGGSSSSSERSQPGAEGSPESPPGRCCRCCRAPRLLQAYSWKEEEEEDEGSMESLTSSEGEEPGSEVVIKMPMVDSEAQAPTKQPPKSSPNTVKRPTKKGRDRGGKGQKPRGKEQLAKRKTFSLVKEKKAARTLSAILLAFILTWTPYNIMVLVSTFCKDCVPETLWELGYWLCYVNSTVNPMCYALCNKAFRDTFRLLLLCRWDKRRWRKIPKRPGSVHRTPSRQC
Sequence of Guanine nucleotide-binding protein G(i) subunit alpha-1 (Homo sapiens) (P63096 whole entry, looked up): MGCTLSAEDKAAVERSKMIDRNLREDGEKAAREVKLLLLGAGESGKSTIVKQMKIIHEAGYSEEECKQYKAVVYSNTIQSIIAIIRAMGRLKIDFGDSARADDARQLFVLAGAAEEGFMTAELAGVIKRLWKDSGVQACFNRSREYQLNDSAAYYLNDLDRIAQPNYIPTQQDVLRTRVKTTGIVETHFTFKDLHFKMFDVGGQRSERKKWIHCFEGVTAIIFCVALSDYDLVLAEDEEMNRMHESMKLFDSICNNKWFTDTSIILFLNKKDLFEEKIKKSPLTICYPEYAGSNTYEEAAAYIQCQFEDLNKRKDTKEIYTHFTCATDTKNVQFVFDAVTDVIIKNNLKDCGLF
Sequence of Alpha-galactosidase A (Homo sapiens) (P06280 whole entry, looked up): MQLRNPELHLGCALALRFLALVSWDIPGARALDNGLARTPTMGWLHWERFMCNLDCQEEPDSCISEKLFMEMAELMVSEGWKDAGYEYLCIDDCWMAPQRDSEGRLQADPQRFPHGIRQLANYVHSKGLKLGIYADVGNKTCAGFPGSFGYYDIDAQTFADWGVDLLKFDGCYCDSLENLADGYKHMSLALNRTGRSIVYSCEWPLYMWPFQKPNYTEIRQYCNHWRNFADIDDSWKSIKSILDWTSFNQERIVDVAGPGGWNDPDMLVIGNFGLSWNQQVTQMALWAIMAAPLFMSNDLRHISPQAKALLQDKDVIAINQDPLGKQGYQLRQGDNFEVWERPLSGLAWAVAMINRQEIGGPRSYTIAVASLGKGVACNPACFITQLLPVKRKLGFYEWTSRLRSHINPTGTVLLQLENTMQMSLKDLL
Sequence of Pyruvate kinase (Leishmania mexicana) (Q27686 2-499 E452W): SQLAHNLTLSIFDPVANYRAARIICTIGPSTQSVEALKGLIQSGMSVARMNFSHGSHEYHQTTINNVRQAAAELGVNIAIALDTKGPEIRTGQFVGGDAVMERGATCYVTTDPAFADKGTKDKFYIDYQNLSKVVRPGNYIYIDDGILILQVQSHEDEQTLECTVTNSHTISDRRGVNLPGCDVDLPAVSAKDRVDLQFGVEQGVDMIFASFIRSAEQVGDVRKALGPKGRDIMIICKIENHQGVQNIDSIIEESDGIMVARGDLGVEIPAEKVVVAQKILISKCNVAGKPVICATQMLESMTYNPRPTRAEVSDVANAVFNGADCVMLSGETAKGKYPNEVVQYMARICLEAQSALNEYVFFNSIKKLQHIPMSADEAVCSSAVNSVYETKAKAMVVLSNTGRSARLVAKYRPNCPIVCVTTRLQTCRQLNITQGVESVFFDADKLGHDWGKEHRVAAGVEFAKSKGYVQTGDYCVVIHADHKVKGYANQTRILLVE
Sequence of 3',5'-cyclic-AMP phosphodiesterase 4B (Homo sapiens) (Q07343 whole entry, looked up): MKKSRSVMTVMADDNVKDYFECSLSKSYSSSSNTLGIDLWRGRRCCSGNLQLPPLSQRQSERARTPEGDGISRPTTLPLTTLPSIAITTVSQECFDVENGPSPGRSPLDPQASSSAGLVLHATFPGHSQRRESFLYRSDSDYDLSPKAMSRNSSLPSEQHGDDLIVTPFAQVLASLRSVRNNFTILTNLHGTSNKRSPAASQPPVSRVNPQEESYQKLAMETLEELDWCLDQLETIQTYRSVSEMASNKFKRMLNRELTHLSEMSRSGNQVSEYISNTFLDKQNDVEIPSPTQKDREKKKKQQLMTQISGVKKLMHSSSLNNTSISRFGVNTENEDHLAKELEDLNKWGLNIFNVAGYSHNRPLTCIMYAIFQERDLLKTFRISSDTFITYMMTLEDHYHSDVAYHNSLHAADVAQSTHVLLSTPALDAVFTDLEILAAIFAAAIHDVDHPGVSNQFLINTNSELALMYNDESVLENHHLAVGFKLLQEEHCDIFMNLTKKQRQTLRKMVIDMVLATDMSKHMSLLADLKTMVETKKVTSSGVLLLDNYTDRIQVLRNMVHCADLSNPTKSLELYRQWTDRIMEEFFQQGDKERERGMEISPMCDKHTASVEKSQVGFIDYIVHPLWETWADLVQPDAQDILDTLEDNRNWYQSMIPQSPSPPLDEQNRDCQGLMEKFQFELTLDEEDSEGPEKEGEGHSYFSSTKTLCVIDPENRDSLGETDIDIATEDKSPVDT

CCNC(=O)[C@@H]1O[C@@H](n2cnc3c(N)nc(NCCc4ccc(CCC(=O)O)cc4)nc32)[C@H](O)[C@@H]1O
inactive: activity change, negative = inhibition [1] -2.01% [at 38 µM] | activity change, negative = inhibition [2] 4.74% [at 38 µM] | activity, negative = inhibition [3] 22.6% [at 38 µM] | Potency [4] > 46 µM | Potency [5] > 46 µM | Potency [6] | outcome [7] | Potency [8] | Potency [9] | Potency [10] | Potency [11] | outcome [12] | outcome [13]

Cn1c2c(c(=O)n(C)c1=O)C(NC(=O)C(C)(C)C)(C(F)(F)F)C(=O)N2 (stereo not drawn)
inactive: activity change, negative = inhibition [1] -5.62% | activity change, negative = inhibition [2] -2.4% | activity, negative = inhibition [3] 6.52% | Potency [4] > 20.6 µM | activation [14] 8.6%

O=C(O)CCCC(=O)Nc1ccn(-c2ccccc2)n1
inactive: activity change, negative = inhibition [1] 1.68% | activity change, negative = inhibition [2] -4.19% | activity, negative = inhibition [3] 0.897% | Potency [4] > 20.6 µM | activation [14] 6.56%

CCOc1ccc(Cn2c(O)cc(=O)[nH]c2=O)cc1
inactive: activity change, negative = inhibition [1] 11.9% | activity change, negative = inhibition [2] 2.3% | activity, negative = inhibition [3] 5.06% | Potency [4] > 20.6 µM | activation [14] 5.51%

O=C(O)CC(NC(=O)COc1ccc(Cl)cc1Cl)C(=O)O (stereo not drawn)
inactive: activity change, negative = inhibition [1] 7.75% | activity change, negative = inhibition [2] 6.45% | activity, negative = inhibition [3] 1.25% | Potency [4] > 20.6 µM | activation [14] 3.63%

O=C(CSc1nnc(-c2ccco2)c(-c2ccco2)n1)Nc1ccccc1
inactive: activity change, negative = inhibition [1] 3.29% | activity change, negative = inhibition [2] -3.07% | activity, negative = inhibition [3] -9.01% | Potency [4] > 20.6 µM | activation [14] -14.8%

CCOC(=O)C(CC(=O)O)N1CCCCC1 (stereo not drawn)
inactive: activity change, negative = inhibition [1] 4.69% | activity change, negative = inhibition [2] 10.9% | activity, negative = inhibition [3] 3.36% | Potency [4] > 20.6 µM | activation [14] 11.2%

CCN(CC)CCN1C(=O)C(O)=C(C(=O)c2cc3ccccc3o2)C1c1cccnc1 (stereo not drawn)
inactive: activity change, negative = inhibition [1] 4.98% | activity change, negative = inhibition [2] -3.08% | activity, negative = inhibition [3] 2.38% | Potency [4] > 20.6 µM | activation [14] 11.5%

COc1ccc(C2CC(C(F)(F)F)n3ncc(C(=O)Nc4cccc(O)c4)c3N2)cc1OC (stereo not drawn)
inactive: activity change, negative = inhibition [1] -24.1% | activity change, negative = inhibition [2] -0.0394% | activity, negative = inhibition [3] -21.1% | Potency [4] > 20.6 µM | activation [14] -22.3%

COc1cc(NC(=O)NC(C)(C(F)(F)F)C(F)(F)F)cc(OC)c1OC
inactive: activity change, negative = inhibition [1] -9.62% | activity change, negative = inhibition [2] 19.4% | activity, negative = inhibition [3] -4.15% | Potency [4] > 20.6 µM | activation [14] -29.2%
